Hits are enriched below; roughly 3% of the tested compounds scored in any of these assays.
SENP8 block-1 = human SENP8 protease inhibitors, primary screen, biochemical, fluorescence, Nedd8 protein substrate, uHTS; Sentrin-specific protease 8 (Homo sapiens), Q96LD8; recombinant SENP8; inhibition, % at 20 µM; actives 0.64% (n = 360,000); AID 602440, 2012; in the data active = inhibition mostly above about 40%, no sharp cut-off; inactive = mostly below about 27%
Target sequence (Q96LD8 whole entry, looked up): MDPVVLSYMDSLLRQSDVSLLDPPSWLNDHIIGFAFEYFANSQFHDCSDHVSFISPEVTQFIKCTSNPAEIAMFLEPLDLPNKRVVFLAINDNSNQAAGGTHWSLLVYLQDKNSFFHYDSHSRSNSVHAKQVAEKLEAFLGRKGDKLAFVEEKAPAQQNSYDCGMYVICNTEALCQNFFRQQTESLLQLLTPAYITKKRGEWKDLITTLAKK
SENP7 inh = SENP7 protease inhibitors, primary screen, biochemical, luminescence, uHTS; Sentrin-specific protease 7 (Homo sapiens), Q9BQF6; recombinant SENP7, Z-RLRGG-aminoluciferin luminescence, 40 min; inhibition, % at 5 µM; actives 1.5% (n = 330,000); AID 434973, 2010;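 active = inhibition above about 50% at the single test dose, limit read from the data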;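 note: plate controls were DMSO with enzyme for no effect and no enzyme buffer wells for full effect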
Target sequence (Q9BQF6 706-1050 limits assumed): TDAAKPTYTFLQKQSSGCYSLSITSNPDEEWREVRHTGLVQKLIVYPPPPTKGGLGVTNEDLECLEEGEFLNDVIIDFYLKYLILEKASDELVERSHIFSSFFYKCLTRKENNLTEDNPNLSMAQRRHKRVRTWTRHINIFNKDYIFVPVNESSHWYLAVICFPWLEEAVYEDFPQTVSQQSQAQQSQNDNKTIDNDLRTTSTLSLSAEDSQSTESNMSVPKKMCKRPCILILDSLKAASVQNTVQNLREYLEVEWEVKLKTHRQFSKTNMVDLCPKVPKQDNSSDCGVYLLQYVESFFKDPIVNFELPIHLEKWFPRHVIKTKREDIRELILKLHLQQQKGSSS
SENP6 inh = SENP6 protease inhibitors, primary screen, biochemical, luminescence, uHTS. Recombinant SENP6 catalytic domain, aminoluciferin luminescence. inhibition, % at 10 µM. actives 1.8% (n = 330,000);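 active = inhibition above about 50% at the single tested dose, limit read from the data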;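 note: plate controls were DMSO wells with enzyme for no effect and DMSO wells lacking enzyme for full effect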
PPC-1+TRAIL kill = compounds killing PPC-1 cancer cells with TRAIL present, primary screen, TRAIL potentiator project, ATPLite luminescence, uHTS; PPC-1 cells + TRAIL, ATPLite viability luminescence; cell killing (% activity), % at 4 µM or 5 µM; actives 0.41% (n = 220,000);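 active = cell killing above 50% in the first pass at 4 µM, then a duplicate retest at 5 µM averaging 50% or more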;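 note: plate controls were cells with TRAIL plus DMSO for no effect and medium-only wells lacking cells for full effect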
C8 TRAIL sens = viability loss with TRAIL in NB7+C8 cells, primary screen, TRAIL sensitizer project, cell-based, ATPlite luminescence; actives 1% (n = 360,000); inhibition (viability loss, TRAIL sensitization), % at 10 µM;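 active = compounds causing at least 50% loss of cell viability in the single-dose screen, relative to plate controls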
SENP8 block-2 = SENP8 protease inhibitors, primary screen, biochemical, luminescence. actives 1.2% (n = 330,000). inhibition, % at 10 µM. Sentrin-specific protease 8 (Homo sapiens), Q96LD8. purified SENP8, Z-RLRGG-aminoluciferin cleavage; in the data active = inhibition above about 50%
SENP8 conf-1 = SENP8 protease inhibitors, retest, confirmation, biochemical, luminescence, single concentration; Recombinant SENP8, Z-RLRGG-aminoluciferin luminescence, 60 min; shares compounds with SENP7 inh; inhibition, % at 12.5 µM; actives 40% (n = 6,200);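 active = mean inhibition across replicates above about 50%, limit read from the data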
SENP6 conf = SENP6 protease inhibitors, confirmation, biochemical, luminescence, single concentration. shares compounds with SENP7 inh. recombinant SENP6, Z-RLRGG-aminoluciferin luminescence. inhibition, % at 12.5 µM. actives 58% (n = 6,200). AID 488915, 2010
SENP7 conf = SENP7 protease inhibitors, retest, confirmation, biochemical, luminescence, single concentration; shares compounds with SENP7 inh; recombinant SENP7, Z-RLRGG-aminoluciferin luminescence, 40 min; inhibition, % at 12.5 µM; actives 69% (n = 6,200); AID 488917, 2010
Casp3 select = caspase-3 protease inhibitors, confirmation, selectivity assay for SENP inhibitor project, biochemical, single concentration | shares compounds with SENP7 inh | purified caspase-3, Z-DEVD-aminoluciferin luminescence, 60 min | inhibition, % at 12.5 µM | actives 60% (n = 6,200);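 active = mean inhibition above about 50%, limit read from the data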;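 note: plate controls were enzyme with DMSO for no effect and wells without caspase-3 for full effect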
SENP luc ctr = interferes with luciferase luminescence in SENP counter-screen; shares compounds with SENP7 inh; Pre-incubated SENP8/Z-RLRGG-aminoluciferin, luciferase luminescence interference; inhibition, % at 12.5 µM; actives 39% (n = 6,200);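 active = mean inhibition above about 50% when retested at one dose, limit read from the data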;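 note: plate controls were DMSO wells with completed reaction for no effect and substrate without enzyme for full effect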
SENP8 conf-2 = human SENP8 protease inhibitors, confirmation, biochemical, Nedd8 protein substrate, single concentration. shares compounds with SENP8 block-1. purified SENP8, Nedd8-AMC/pro-Nedd8 cleavage fluorescence, 30 min. inhibition, % at 25 µM. actives 15% (n = 1,400). AID 624319, 2012; in the data active = inhibition mostly above about 39%, no sharp cut-off; inactive = mostly below about 34%
Starred values were filed as active, the others as inactive.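 Rule for the calls, unless noted: active = mean inhibition above about 50% in the one-dose retest (limit read from the data); inactive = the rest.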

What do the screens show for `COc1cc(O)c(CC=C(C)C)c(O)c1C(=O)CCc1ccc(O)cc1`?
SENP8 block-1: 54.2*; SENP7 inh: 12.3; SENP6 inh: 77.4*; PPC-1+TRAIL kill: -5.7; C8 TRAIL sens: 6.5; SENP8 block-2: 69.6*; SENP8 conf-1: 41.4; SENP6 conf: 77.2*; SENP7 conf: 82.9*; Casp3 select: -2.1; SENP luc ctr: 3.9; SENP8 conf-2: 19.0

Results for Nc1ccc(C(=O)OCC(=O)NC(=O)c2ccccc2)cc1[N+](=O)[O-] ?
SENP8 block-1: 8.6; SENP7 inh: -1.9; SENP6 inh: -1.3; C8 TRAIL sens: 7.1; SENP8 block-2: 1.9

Results for CCOC(=O)[C@@H]1[C@H]2COc3ccccc3[C@@H]2N2C(=O)N(c3ccc(Cl)cc3)C(=O)[C@]12C ?
SENP8 block-1: 25.4; SENP7 inh: -8.6; SENP6 inh: -2.4; C8 TRAIL sens: -13.7; SENP8 block-2: -7.5

Results for C[C@@H]1CN([C@H](C)CO)C(=O)CCCn2nncc2CO[C@@H]1CN(C)S(=O)(=O)c1cccc(F)c1 ?
SENP8 block-1: 4.6; C8 TRAIL sens: 0.3

How did Cc1ccc(S(=O)(=O)N2CCOCC2)cc1NC(=O)CSc1nnnn1C1CC1 do in these assays?
SENP8 block-1: 9.4; C8 TRAIL sens: 4.6

Results for CSc1nnc(-c2ccccc2N=Cc2c(C)[nH]n(-c3ccc4ccccc4c3)c2=O)c(=O)[nH]1 ?
SENP8 block-1: 40.7*; SENP7 inh: 16.5; SENP6 inh: 77.8*; PPC-1+TRAIL kill: 46.2; C8 TRAIL sens: 47.4; SENP8 block-2: 53.4*; SENP8 conf-1: 46.8; SENP6 conf: 62.6*; SENP7 conf: 33.6; Casp3 select: 66.6*; SENP luc ctr: 67.5*; SENP8 conf-2: 14.9

How did O=C(COC(=O)c1ccc([N+](=O)[O-])s1)NCCc1ccccc1 do in these assays?
SENP8 block-1: 51.3*; SENP7 inh: 26.3; SENP6 inh: 62.1*; C8 TRAIL sens: -1.5; SENP8 block-2: 68.2*; SENP8 conf-1: 84.4*; SENP6 conf: 86.1*; SENP7 conf: 42.0; Casp3 select: 13.7; SENP luc ctr: 0.1; SENP8 conf-2: 80.1*

What do the screens show for `CCN(C(=O)COC(=O)c1n[nH]c2ccccc12)c1ccccc1`?
SENP8 block-1: 0.3; SENP7 inh: 0.4; SENP6 inh: -5.8; C8 TRAIL sens: 9.4; SENP8 block-2: -1.3

What do the screens show for `O=C(COC(=O)c1ccc([N+](=O)[O-])s1)NNC(=O)c1ccccc1`?
SENP8 block-1: 48.3*; SENP7 inh: 44.9; SENP6 inh: 70.4*; C8 TRAIL sens: 5.0; SENP8 block-2: 74.6*; SENP8 conf-1: 4.8; SENP6 conf: 88.3*; SENP7 conf: 48.5; Casp3 select: 49.2; SENP luc ctr: 1.0; SENP8 conf-2: 86.2*

How did CCOC(=O)C1=C(C)OC2(O)c3ccccc3C(=O)C12O (stereo unspecified) do in these assays?
SENP8 block-1: 95.7*; SENP7 inh: 46.4; SENP6 inh: 68.7*; PPC-1+TRAIL kill: -3.9; C8 TRAIL sens: 10.7; SENP8 block-2: 64.4*; SENP8 conf-1: 24.8; SENP6 conf: 88.5*; SENP7 conf: 82.3*; Casp3 select: -3.6; SENP luc ctr: -1.1; SENP8 conf-2: 98.6*

What do the screens show for `CC(NC(=O)COC(=O)c1ccc([N+](=O)[O-])s1)c1ccccc1` (stereo unspecified)?
SENP8 block-1: 40.8*; SENP7 inh: 40.6; SENP6 inh: 75.5*; PPC-1+TRAIL kill: 8.5; C8 TRAIL sens: 9.3; SENP8 block-2: 61.8*; SENP8 conf-1: 23.0; SENP6 conf: 46.3; SENP7 conf: 2.7; Casp3 select: -8.7; SENP luc ctr: -6.7; SENP8 conf-2: 80.7*

Results for COc1ccc(OC)c(C(=O)c2coc3ccc(OC(C)=O)cc23)c1 ?
SENP8 block-1: -7.1; SENP7 inh: 3.2; SENP6 inh: -10.3; PPC-1+TRAIL kill: 8.6; C8 TRAIL sens: -2.2; SENP8 block-2: -0.2

How did O=[N+]([O-])c1nn(-c2ccc3c(c2)OCCO3)n(O)c1=NCc1ccc(F)cc1Cl do in these assays?
SENP8 block-1: 51.7*; SENP7 inh: 64.5*; SENP6 inh: 50.3*; PPC-1+TRAIL kill: 7.9; C8 TRAIL sens: 7.4; SENP8 block-2: 10.6; SENP8 conf-1: 4.6; SENP6 conf: 20.3; SENP7 conf: 28.2; Casp3 select: 9.5; SENP luc ctr: 6.5; SENP8 conf-2: 21.1

What do the screens show for `Cc1cc(NC(=O)c2noc3c2CCc2ccccc2-3)no1`?
SENP8 block-1: 8.0; SENP7 inh: -1.9; SENP6 inh: -28.5; PPC-1+TRAIL kill: 1.1; C8 TRAIL sens: 13.8; SENP8 block-2: -28.0

What do the screens show for `COc1ccc(/C=N/NC(=O)c2nn(-c3ccc(Cl)cc3)c(=O)c3c(N)scc23)cc1`?
SENP8 block-1: 48.9*; SENP7 inh: 14.7; SENP6 inh: 60.7*; PPC-1+TRAIL kill: -12.7; C8 TRAIL sens: -3.8; SENP8 block-2: 18.4; SENP8 conf-1: -1.3; SENP6 conf: 45.8; SENP7 conf: -0.5; Casp3 select: 27.6; SENP luc ctr: -2.0; SENP8 conf-2: 61.1*

Screening data (PubChem)
